Results published in PubChem BioAssay (NCI).
Where “and” joins values, the source holds several entries; their conditions need not be identical. Identical values can stand only once. The panel holds about 83,000 compounds, 20% with a hit somewhere; the sample as a whole holds those more often.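 Cell lines were cultured in 96-well plates, exposed to a single compound concentration, and assessed for percent growth 48 hours later.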 Calls of active or inactive are those of the source. The calls were made as follows: active = growth percent below 10; inactive = the rest.

Assays:
Experiment in all cases: NCI-60 one-dose screen, 48 h (100 = growth as untreated, 0 = no growth, -100 = all killed)
Conditions in all cases: 10 µM unless noted
SK-MEL-2 melanoma = system: SK-MEL-2 melanoma
SN12C renal = system: SN12C renal
UO-31 renal = system: UO-31 renal
TK-10 renal = system: TK-10 renal
ACHN renal = system: ACHN renal
CAKI-1 renal = system: CAKI-1 renal
A498 renal = system: A498 renal
CCRF-CEM leukemia = system: CCRF-CEM leukemia
MOLT-4 leukemia = system: MOLT-4 leukemia
SR leukemia = system: SR leukemia
RPMI-8226 leukemia = system: RPMI-8226 leukemia
OVCAR-8 ovarian = system: OVCAR-8 ovarian
OVCAR-5 ovarian = system: OVCAR-5 ovarian
OVCAR-4 ovarian = system: OVCAR-4 ovarian
SK-OV-3 ovarian = system: SK-OV-3 ovarian
IGROV1 ovarian = system: IGROV1 ovarian
NCI/ADR-RES ovarian = system: NCI/ADR-RES ovarian
OVCAR-3 ovarian = system: OVCAR-3 ovarian
HS 578T breast = system: HS 578T breast

Measured: growth

CC1OC(OC2C(OC3CCC4(C)C(CCC5(C)C4CC=C4C6CC(C)(C)CCC6(CO)C(O)CC45C)C3(C)C)OC(C(=O)O)C(OC3OC(COC4OC(CO)C(O)C(O)C4O)C(O)C(O)C3O)C2O)C(O)C(O)C1O (centres undefined)
active: SK-MEL-2 melanoma -75.3% | SN12C renal -77.7% | UO-31 renal -88.7% | TK-10 renal -69.3% | ACHN renal -100% | CAKI-1 renal -95.3% | A498 renal -88% | CCRF-CEM leukemia -26.3% | MOLT-4 leukemia -67% | SR leukemia -44.2% | RPMI-8226 leukemia -23.5% | OVCAR-8 ovarian -51.8% | OVCAR-5 ovarian -64% | OVCAR-4 ovarian -84.3% | SK-OV-3 ovarian -83.4% | IGROV1 ovarian -81.6% | NCI/ADR-RES ovarian -68%

N#CSCc1ccc(Cl)c(CSC#N)c1
inactive: SK-MEL-2 melanoma 83.2% | SN12C renal 33.1% | UO-31 renal 24.6% | TK-10 renal 59.5% | ACHN renal 32.5% | CAKI-1 renal 22.5% | A498 renal 18% | CCRF-CEM leukemia 12% | MOLT-4 leukemia 17.5% | RPMI-8226 leukemia 23.9% | OVCAR-8 ovarian 61.9% | OVCAR-4 ovarian 48.7% | IGROV1 ovarian 59.4% | NCI/ADR-RES ovarian 45.5%
active: SR leukemia 8.52%

CCCCCCCCCCCCCCCCN(CC)CC
active: SK-MEL-2 melanoma -79.9% | SN12C renal -83.5% | UO-31 renal -69.3% | TK-10 renal -89.4% | ACHN renal -57.4% | CAKI-1 renal -81.9% | CCRF-CEM leukemia -13.4% | MOLT-4 leukemia -71.2% | RPMI-8226 leukemia -60.1% | OVCAR-8 ovarian -38.3% | OVCAR-5 ovarian -57.3% | SK-OV-3 ovarian -46.1% | IGROV1 ovarian -90.5% | OVCAR-3 ovarian -58.6% | HS 578T breast -25.1% | NCI/ADR-RES ovarian -71.1%
inactive: A498 renal 107%

Cc1ccc(NS(=O)(=O)c2ccc(C)cc2)cc1
inactive: SK-MEL-2 melanoma 101% and 79.6% | SN12C renal 105% and 99.8% | UO-31 renal 93% and 79.3% | TK-10 renal 104% and 91.5% | ACHN renal 113% and 96.6% | CAKI-1 renal 90.9% and 96% | A498 renal 92.8% and 93.4% | CCRF-CEM leukemia 92.3% and 97.2% | MOLT-4 leukemia 94% and 98.5% | SR leukemia 91.7% and 97.8% | RPMI-8226 leukemia 83.1% and 95.2% | OVCAR-8 ovarian 97.5% and 92.7% | OVCAR-4 ovarian 93.7% and 106% | SK-OV-3 ovarian 109% and 101% | IGROV1 ovarian 111% and 107% | OVCAR-3 ovarian 105% and 98.9% | HS 578T breast 98.9% and 111% | NCI/ADR-RES ovarian 104% and 99.7%

CC(=O)C(=Cc1ccc(C=C(C(C)=O)C(C)=O)cc1)C(C)=O
inactive: SK-MEL-2 melanoma 70.8% | SN12C renal 17.4% | A498 renal 94.1% | OVCAR-5 ovarian 27.1% | SK-OV-3 ovarian 93.9% | IGROV1 ovarian 48.6% | HS 578T breast 64.7%
active: UO-31 renal -12.2% | TK-10 renal 5.12% | ACHN renal -33.5% | CAKI-1 renal -50.7% | CCRF-CEM leukemia -5.86% | MOLT-4 leukemia 6.74% | SR leukemia 6.26% | RPMI-8226 leukemia 2.05% | OVCAR-8 ovarian 2.83% | OVCAR-3 ovarian -16.2% | NCI/ADR-RES ovarian 7.49%

CN=C(N)N/N=C(\C)c1ccc2c(c1)Cc1cc(/C(C)=N/NC(N)=NC)ccc1-2
inactive: CAKI-1 renal 23.4% | IGROV1 ovarian 26.5% | NCI/ADR-RES ovarian 64.8%
active: SK-MEL-2 melanoma -60.6% | SN12C renal -49.4% | UO-31 renal 6.24% | TK-10 renal -4.01% | ACHN renal -49.9% | A498 renal -32.7% | CCRF-CEM leukemia -3.32% | MOLT-4 leukemia -10.8% | RPMI-8226 leukemia -1.58% | OVCAR-8 ovarian -53.5% | OVCAR-4 ovarian -69.1% | SK-OV-3 ovarian -80.8% | OVCAR-3 ovarian -59.6% | HS 578T breast -8.27%

CCOc1ccc(-c2nc3ccc(-c4nc5ccc(N6CCN(C)CC6)cc5[nH]4)cc3[nH]2)cc1
inactive: UO-31 renal 23.2% | NCI/ADR-RES ovarian 61%
active: SK-MEL-2 melanoma 4.1% | SN12C renal -91.4% | TK-10 renal -84.9% | ACHN renal -33.8% | CAKI-1 renal -43.8% | A498 renal -91.6% | CCRF-CEM leukemia 4.03% | MOLT-4 leukemia -60.5% | RPMI-8226 leukemia -4.63% | OVCAR-8 ovarian -38.2% | OVCAR-5 ovarian -45.8% | OVCAR-4 ovarian -65.1% | SK-OV-3 ovarian -93.7% | IGROV1 ovarian -82.9% | OVCAR-3 ovarian -100% | HS 578T breast -58.3%

O=Nc1ccccc1N=O
inactive: SK-MEL-2 melanoma 90.2% | SN12C renal 71.6% | UO-31 renal 64% | TK-10 renal 115% | ACHN renal 84.5% | CAKI-1 renal 81.1% | A498 renal 110% | CCRF-CEM leukemia 97.5% | MOLT-4 leukemia 99.9% | SR leukemia 63.8% | RPMI-8226 leukemia 86.7% | OVCAR-8 ovarian 89.4% | OVCAR-5 ovarian 105% | OVCAR-4 ovarian 88.9% | SK-OV-3 ovarian 116% | IGROV1 ovarian 91.1% | OVCAR-3 ovarian 118% | NCI/ADR-RES ovarian 81.2%

NC(=O)/C=C/C(=O)c1c(Cl)cccc1Cl
active: SK-MEL-2 melanoma -67.4% | SN12C renal -90.2% | UO-31 renal -86.4% | TK-10 renal -83.7% | ACHN renal -76.3% | CAKI-1 renal -86.9% | A498 renal -58.4% | CCRF-CEM leukemia -33.9% | MOLT-4 leukemia -26.3% | SR leukemia -42% | RPMI-8226 leukemia -34.7% | OVCAR-8 ovarian -67.4% | OVCAR-5 ovarian -99.6% | OVCAR-4 ovarian -67.4% | IGROV1 ovarian -57.5% | NCI/ADR-RES ovarian -59.4%
